Measured values as given in PubChem BioAssay AID1159580 (chemical genetic matrix, 2015).
Out of some 5,500 compounds screened, about 2,000 (36%) were called active. Roughly 18% stayed inconclusive and do not appear here. Cut-off read from the data, not from the text of the source: active = normalized growth mostly below about 0.91 (no sharp cut-off); inconclusive = no clear call, values can overlap the other calls; inactive = mostly above about 0.92. This is one part of the list.

Assay: chemical genetic growth profiling, strain panel (AID 1159580);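 note: tested at 20 µM; growth read once vehicle control cultures reached saturation at 30 °C; 1 = growth at the plate median or of vehicle wells; lower values mean less growth of the strain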
Settings: growth OD
[1] = S. cerevisiae deletion strains, locus YDL101C, strain DUN1, hits give low values
[2] = S. cerevisiae deletion strains, locus YGR078C, strain PAC10, hits give low values
[3] = S. cerevisiae deletion strains, locus YHR030C, strain SLT2, hits give low values
[4] = S. cerevisiae deletion strains, locus YJR075W, strain HOC1, hits give low values
[5] = S. cerevisiae deletion strains, locus YMR263W, strain SAP30, hits give low values
[6] = S. cerevisiae deletion strains, locus YMR307W, strain GAS1, hits give low values
[7] = S. cerevisiae deletion strains, locus YNL153C, strain GIM3, hits give low values
[8] = S. cerevisiae deletion strains, locus YNL322C, strain KRE1, hits give low values
[9] = S. cerevisiae deletion strains, locus YPL055C, strain LGE1, hits give low values
[10] = S. cerevisiae deletion strains, locus YPL241C, strain CIN2, hits give low values

Measured: normalized growth

C=C1SC(Nc2cccc(C(F)(F)F)c2)=NC12CCCCC2
inactive: S. cerevisiae deletion strains, locus YAL013W, strain DEP1, hits give low values 0.999 | S. cerevisiae deletion strains, locus YBR229C, strain ROT2, hits give low values 1.01 | [1] 1.01 | S. cerevisiae deletion strains, locus YDL134C, strain PPH21, hits give low values 1.03 | S. cerevisiae deletion strains, locus YDR150W, strain NUM1, hits give low values 0.987 | S. cerevisiae deletion strains, locus YEL061C, strain CIN8, hits give low values 1.01 | [2] 0.986 | S. cerevisiae deletion strains, locus YGR229C, strain SMI1, hits give low values 0.999 | [3] 0.955 | S. cerevisiae deletion strains, locus YHR087W, strain rtc3, hits give low values 0.99 | S. cerevisiae deletion strains, locus YJR043C, strain POL32, hits give low values 1.01 | [4] 0.995 | S. cerevisiae deletion strains, locus YLR039C, strain RIC1, hits give low values 0.958 | S. cerevisiae deletion strains, locus YLR058C, strain SHM2 (second series), hits give low values 0.987 | S. cerevisiae deletion strains, locus YLR085C, strain ARP6, hits give low values 1.03 | S. cerevisiae deletion strains, locus YLR262C, strain YPT6, hits give low values 0.971 | S. cerevisiae deletion strains, locus YML094W, strain GIM5, hits give low values 1.02 | S. cerevisiae deletion strains, locus YMR219W, strain ESC1, hits give low values 0.999 | [5] 0.982 | [6] 0.937 | [7] 0.973 | S. cerevisiae deletion strains, locus YNL298W, strain CLA4 (second series), hits give low values 0.985 | [8] 1.01 | S. cerevisiae deletion strains, locus YNR030W, strain Alg12, hits give low values 1.01 | [9] 0.995 | [10] 1.01 | S. cerevisiae deletion strains, locus YPR135W, strain CTF4, hits give low values 0.904 | S. cerevisiae strains, strain wild type, hits give low values 1

FC(F)(F)c1cccc(NC(=S)NN=C2CCCCCC2)c1
inactive: S. cerevisiae deletion strains, locus YAR019C, strain CDC15, hits give low values 0.978 | S. cerevisiae deletion strains, locus YBL105C, strain PKC1, hits give low values 0.983 | S. cerevisiae deletion strains, locus YBR135W, strain CKS1, hits give low values 0.994 | S. cerevisiae deletion strains, locus YBR136W, strain MEC1, hits give low values 0.987 | S. cerevisiae deletion strains, locus YBR160W, strain CDC28, hits give low values 0.991 | S. cerevisiae deletion strains, locus YDL017W, strain CDC7, hits give low values 0.983 | S. cerevisiae deletion strains, locus YDL028C, strain MPS1, hits give low values 0.997 | [1] 0.984 | S. cerevisiae deletion strains, locus YDL108W, strain KIN28, hits give low values 1 | S. cerevisiae deletion strains, locus YDL132W, strain cdc53, hits give low values 0.989 | S. cerevisiae deletion strains, locus YDL214C, strain PRR2, hits give low values 0.909 | S. cerevisiae deletion strains, locus YDR052C, strain DBF4, hits give low values 0.982 | S. cerevisiae deletion strains, locus YDR054C, strain cdc34, hits give low values 0.966 | S. cerevisiae deletion strains, locus YDR226W, strain ADK1, hits give low values 0.978 | S. cerevisiae deletion strains, locus YDR477W, strain SNF1, hits give low values 0.91 | S. cerevisiae deletion strains, locus YER123W, strain YCK3, hits give low values 0.831 | S. cerevisiae deletion strains, locus YER133W, strain GLC7, hits give low values 0.892 | S. cerevisiae deletion strains, locus YFL009W, strain cdc4, hits give low values 0.986 | S. cerevisiae deletion strains, locus YFL029C, strain CAK1, hits give low values 0.983 | S. cerevisiae deletion strains, locus YFR003C, strain YPI1, hits give low values 0.989 | S. cerevisiae deletion strains, locus YFR019W, strain FAB1, hits give low values 0.946 | S. cerevisiae deletion strains, locus YFR028C, strain CDC14, hits give low values 0.992 | S. cerevisiae deletion strains, locus YGR040W, strain KSS1, hits give low values 0.914 | S. cerevisiae deletion strains, locus YGR052W, strain FMP48, hits give low values 0.924 | S. cerevisiae deletion strains, locus YGR092W, strain DBF2, hits give low values 0.823 | S. cerevisiae deletion strains, locus YHR079C, strain IRE1, hits give low values 0.81 | S. cerevisiae deletion strains, locus YHR082C, strain KSP1, hits give low values 0.997 | S. cerevisiae deletion strains, locus YHR205W, strain SCH9, hits give low values 0.914 | S. cerevisiae deletion strains, locus YIL147C, strain SLN1, hits give low values 0.987 | S. cerevisiae deletion strains, locus YJL095W, strain BCK1, hits give low values 0.887 | S. cerevisiae deletion strains, locus YJL128C, strain PBS2, hits give low values 0.98 | S. cerevisiae deletion strains, locus YJL157C, strain FAR1, hits give low values 0.869 | S. cerevisiae deletion strains, locus YJR016C, strain ILV3, hits give low values 0.993 | S. cerevisiae deletion strains, locus YJR066W, strain TOR1 (second series), hits give low values 0.827 | S. cerevisiae deletion strains, locus YJR066W, strain TOR1, hits give low values 0.907 | S. cerevisiae deletion strains, locus YKL048C, strain ELM1, hits give low values 0.949 | S. cerevisiae deletion strains, locus YKL067W, strain YNK1, hits give low values 0.92 | S. cerevisiae deletion strains, locus YKL101W, strain HSL1, hits give low values 0.928 | S. cerevisiae deletion strains, locus YKL193C, strain SDS22, hits give low values 0.986 | S. cerevisiae deletion strains, locus YKL203C, strain TOR2, hits give low values 0.936 | S. cerevisiae deletion strains, locus YLR133W, strain CKI1, hits give low values 0.921 | S. cerevisiae deletion strains, locus YLR403W, strain SFP1, hits give low values 0.882 | S. cerevisiae deletion strains, locus YML070W, strain DAK1, hits give low values 0.897 | S. cerevisiae deletion strains, locus YMR001C, strain CDC5, hits give low values 0.979 | S. cerevisiae deletion strains, locus YMR205C, strain PFK2 (second series), hits give low values 0.936 | S. cerevisiae deletion strains, locus YMR277W, strain FCP1, hits give low values 0.988 | S. cerevisiae deletion strains, locus YNL006W, strain LST8, hits give low values 0.986 | S. cerevisiae deletion strains, locus YNL020C, strain ARK1, hits give low values 0.902 | S. cerevisiae deletion strains, locus YNL161W, strain CBK1, hits give low values 0.987 | S. cerevisiae deletion strains, locus YNL183C, strain NPR1, hits give low values 0.949 | S. cerevisiae deletion strains, locus YNL207W, strain RIO2, hits give low values 0.98 | S. cerevisiae deletion strains, locus YNL222W, strain SSU72, hits give low values 1 | S. cerevisiae deletion strains, locus YNL307C, strain MCK1 (second series), hits give low values 0.798 | S. cerevisiae deletion strains, locus YOL078W, strain AVO1, hits give low values 0.994 | S. cerevisiae deletion strains, locus YOL136C, strain PFK27, hits give low values 0.896 | S. cerevisiae deletion strains, locus YOR061W, strain CKA2, hits give low values 0.862 | S. cerevisiae deletion strains, locus YOR119C, strain RIO1, hits give low values 0.973 | S. cerevisiae deletion strains, locus YOR231W, strain MKK1, hits give low values 0.828 | S. cerevisiae deletion strains, locus YOR329C, strain SCD5, hits give low values 0.988 | S. cerevisiae deletion strains, locus YPL031C, strain PHO85, hits give low values 0.884 | S. cerevisiae deletion strains, locus YPL153C, strain RAD53, hits give low values 0.872 | S. cerevisiae deletion strains, locus YPL204W, strain HRR25, hits give low values 0.838 | S. cerevisiae deletion strains, locus YPL209C, strain IPL1, hits give low values 0.988 | S. cerevisiae deletion strains, locus YPR025C, strain CCL1, hits give low values 0.995 | S. cerevisiae deletion strains, locus YPR106W, strain ISR1, hits give low values 0.994 | S. cerevisiae deletion strains, locus YPR111W, strain DBF20, hits give low values 0.984 | S. cerevisiae deletion strains, strain NNK1, hits give low values 1 | S. cerevisiae deletion strains, strain TSCII, hits give low values 0.982
active: [3] 0.846 | S. cerevisiae deletion strains, locus YLR113W, strain HOG1, hits give low values 0.811 | S. cerevisiae deletion strains, locus YPL256C, strain CLN2, hits give low values 0.84

COc1cc2c(cc1OC)[C@@H](c1ccccc1)CN(C)CC2
inactive: S. cerevisiae deletion strains, locus YAL040C, strain CLN3, hits give low values 1 | S. cerevisiae deletion strains, locus YCL061C, strain MRC1 (second series), hits give low values 1.01 | S. cerevisiae deletion strains, locus YDR363W, strain ESC2, hits give low values 1.01 | S. cerevisiae deletion strains, locus YER002W, strain NOP16, hits give low values 1 | [2] 1.01 | [4] 1.01 | [5] 1.01 | [6] 1.01 | S. cerevisiae deletion strains, locus YNL128W, strain TEP1, hits give low values 1.01 | [7] 1.04 | S. cerevisiae deletion strains, locus YNL175C, strain NOP13, hits give low values 1 | S. cerevisiae deletion strains, locus YNL197C, strain WHI3, hits give low values 1 | S. cerevisiae deletion strains, locus YNL224C, strain SQS1, hits give low values 1 | [8] 1.01 | S. cerevisiae deletion strains, locus YOR083W, strain WHI5 (second series), hits give low values 1.02 | [9] 0.995 | [10] 1.01
